BLM inh – Bloom syndrome helicase (human) inhibition; 350,000 tested, 0.2% active; recombinant BLM DNA unwinding, fluorescence dequenching; P54132; Potency, µM (doses to about 56.1 µM), for the others: top-dose activity change, negative = inhibition, actives largely listed as inhibitors;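 note: plate controls were vehicle for no effect and no enzyme for full effect; nearly all actives have a fitted effect of over 35% in size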
GCN5L2 inh – blocks human GCN5L2 histone acetyltransferase | Q92830 | GCN5L2 HAT assay, ThioGlo1 CoA-SH fluorescence | AID 504327 | 390,000 tested, 0.21% active | Potency, µM (highest dose often 58.9 µM), without a hit: top-dose activity change, negative = inhibition, actives largely listed as inhibitors; note: % is set by controls: 0 for no effect and ±100 for the full control effect
Target sequence (Q92830 whole entry, looked up): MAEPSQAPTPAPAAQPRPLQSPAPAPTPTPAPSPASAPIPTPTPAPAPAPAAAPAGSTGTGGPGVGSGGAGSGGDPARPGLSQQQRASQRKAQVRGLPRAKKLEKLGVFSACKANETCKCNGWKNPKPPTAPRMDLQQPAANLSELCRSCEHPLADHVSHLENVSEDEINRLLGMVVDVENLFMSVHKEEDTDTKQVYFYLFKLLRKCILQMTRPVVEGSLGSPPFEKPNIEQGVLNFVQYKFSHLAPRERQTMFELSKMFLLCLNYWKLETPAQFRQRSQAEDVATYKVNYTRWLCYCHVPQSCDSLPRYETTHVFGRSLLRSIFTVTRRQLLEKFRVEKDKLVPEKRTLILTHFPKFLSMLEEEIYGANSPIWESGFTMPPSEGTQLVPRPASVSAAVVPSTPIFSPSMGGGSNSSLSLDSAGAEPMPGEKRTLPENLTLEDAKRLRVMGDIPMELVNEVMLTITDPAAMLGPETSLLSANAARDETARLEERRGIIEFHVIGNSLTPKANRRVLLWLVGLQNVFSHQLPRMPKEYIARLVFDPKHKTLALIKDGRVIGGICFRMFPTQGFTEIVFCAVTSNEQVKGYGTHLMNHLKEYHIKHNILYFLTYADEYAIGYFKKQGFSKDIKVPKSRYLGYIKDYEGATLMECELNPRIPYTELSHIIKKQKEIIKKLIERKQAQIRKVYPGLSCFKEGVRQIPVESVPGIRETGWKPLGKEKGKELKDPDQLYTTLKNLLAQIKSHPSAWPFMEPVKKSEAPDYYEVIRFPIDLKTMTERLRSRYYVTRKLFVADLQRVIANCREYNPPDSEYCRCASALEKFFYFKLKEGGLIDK
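Preincubate 20nM GCN5L2 with compound 15 min, RT → add 50uM ThioGlo1 + 75uM H3(1-25) + 70uM acetyl-CoA → read fluorescence 0 and 20 min. Primary qHTS; fluorescent artifacts likely.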
RECQ1 inh – inhibitors of human RECQ1 DNA helicase; P46063; RECQ1 DNA unwinding, red fluorescence kinetic read; Potency, µM (titrated, usually from 57.3 µM), inactives show top-dose activity, negative = inhibition, hits mostly inhibitors; 240,000 tested, 0.54% active; AID 2549;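 note: plate controls were vehicle for no effect and no enzyme for full effect; nearly all actives have a fitted effect of over 30% in size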
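50 nM RECQ1T1 preincubated 15 min with compound in Tris pH 8.0 buffer with MgCl2, DTT, Tween-20 and 2.5 ug/ml poly(dI-dC); started with 200 nM TAMRA/BHQ-2 forked duplex and 2 mM ATP. Unwinding read as fluorescence (525/598 nm), two reads 2 h apart.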
ERG Ets-DNA blk – blocks human ERG Ets domain binding to DNA; Potency, µM (highest dose often 76.9 µM), for the others: at the highest dose FP activity, negative = inhibition, actives largely listed as inhibitors; P11308; 370,000 tested, 0.028% active; fluorescence polarization, His-ERG Ets domain / labelled DNA; AID 624246; active = well fitted inhibition curve with a large enough effect in the polarisation, with a control signal flat; inconclusive = small, poorly fitted or top-dose-only effect, or effect the other way, or a change in a side signal; inactive = no such curve, though single readings can be large or run the other way; the % refers to the polarisation;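 note: polarization taken with two DNA probes labelled with fluorescein and Texas red; % of control where 0% means no effect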
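His-tagged ERG Ets domain (1 uM in the protein solution; 300mM KCl, 50mM Tris-HCl, 1mM EDTA, 1mM DTT, pH 7.5) received compound, then a probe mix of 5 nM fluorescein-DNA and 100nM Texas-615-DNA. Fluorescence polarization was read for both dyes.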
WRN inhibitor – blocks human WRN helicase; WRN helicase unwinding, fluorescent forked duplex, kinetic; Potency, µM (doses to about 114 µM), inactives show at the top dose activity change, negative = inhibition, most hits filed as inhibitors; 360,000 tested, 0.46% active; note: % is set by controls: 0 for no effect and ±100 for the full control effect; nearly all actives have a fitted effect of over 55% in size
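Kinetic fluorescence helicase assay: unwinding of a quenched forked DNA duplex (100 nM final) with 2 mM ATP final raises red fluorescence (525/598 nm). Compounds sat 15 min at room temperature with 20 nM WRN beforehand.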
APEX1 inh – blocks human APE1 abasic DNA cleavage; P27695; recombinant APE1, TAMRA/BHQ-2 abasic DNA cleavage fluorescence; Potency, µM (series often up to 65.8 µM), without a hit: at the highest dose activity change, negative = inhibition, hits mostly inhibitors; 350,000 tested, 0.35% active; AID 2517;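 note: plate controls were vehicle for no effect and reference inhibitor for full effect; nearly all actives have a fitted effect of over 55% in size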
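Substrate: short duplex with […] THF abasic site, 5'-TAMRA and 3'-BHQ-2, 50 nM final. APE1 at 0.75 nM, preincubated 15 min RT with compound. Fluorescence increase from first to third read measured activity.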
Starred values were filed as active, the others as inactive; i = inactive; ? = inconclusive; · = no result shown; ! = not confirmed by another sample; [ ] = dose if it differs, or a comment. In the library only some 0.88% were active in any assay of this set; here they are far more common. Unless noted, calls come from the whole dose curve; as a rule, active = well fitted curve in the direction sought with a large enough effect; inconclusive = small, poorly fitted or top-dose-only effect, or another doubt; inactive = no such curve, though single readings can be large; an effect the other way counts as inactive or inconclusive. Potency is the fitted concentration of half-maximal effect.

SMILES	BLM inh	GCN5L2 inh	RECQ1 inh	ERG Ets-DNA blk	WRN inhibitor	APEX1 inh
C=CCn1c(NS(=O)(=O)c2ccccc2)c(S(=O)(=O)c2ccc(C)cc2)c2nc3ccccc3nc21	4.5µM*	?	-6%	-11%	-14%	5%
CCN(CCN(C)C)C(=O)c1ccc2c(c1NCCO)C(=O)c1ccccc1C2=O	18µM*	-11%	2%	-9%	-33%	8%
CC(C)(C)NC(=O)CSc1nccn1Cc1ccccc1	3%	3.5µM*	-7%	·	4%	-2%
O=C(/C=C/c1ccc(N2CCC(c3ccccc3)=N2)cc1)c1ccccc1	-8%	-11%	-9%	117%	50µM*	5%
COc1ccc(OC)c(NC(=O)C2CCN(S(=O)(=O)c3ccc4c(c3)CCCC(=O)N4)CC2)c1	3%	4%	·	2%	·	·
CC[C@H](C)[C@H](NC(=O)CNC(=O)[C@@H](NC(=O)[C@@H](NC(=O)[C@H](Cc1ccc(O)cc1)NC(=O)[C@H](CC(C)C)NC(=O)[C@H](C)NC(=O)[C@H](CCC(N)=O)NC(=O)CNC(=O)[C@@H]1CCCN1C(=O)CNC(=O)[C@H](Cc1ccccc1)NC(=O)[C@H](Cc1cnc[nH]1)NC(=O)[C@@H](NC(=O)CNC(=O)[C@H](CCCNC(=N)N)NC(=O)[C@H](CCCNC(=N)N)NC(=O)[C@@H](NC(=O)[C@H](CC(N)=O)NC(=O)[C@@H](N)CS)[C@@H](C)O)[C@@H](C)CC)[C@@H](C)O)[C@@H](C)O)C(=O)O	5%	1%	15%	·	·	-2%
O=C1/C(=C/c2ccc(Cl)cc2)SC(=S)N1CCC(=O)N1CCCCC1CCO (centres undefined)	-2%	-18%	·	40%	-7%	-7%
COc1cc(C2NC(=O)NC(C)=C2C(=O)OCc2ccccc2)ccc1O (centres undefined)	14µM*	-1%	i	9%	-17%	1%
CCN(Cc1nc(-c2ccc(OC)cc2)oc1C)S(=O)(=O)c1ccc(Cl)cc1	-7%	26%	·	-2%	·	·
CCOC(=O)C1=C(N)n2c(s/c(=C/c3ccccc3)c2=O)=C(C(=O)OCC)C1c1ccccc1 (centres undefined)	2%	3%	-5%	·	·	0%
C#CCOCCOCCOCCNc1nc(N2CCN(C(=O)CCCCCCCCCCNC(=O)[C@H](CCCCN)n3cc(C[C@@H](C)CC)nn3)CC2)nc(N2CCN(C(=O)CCCCCCCCCCNC(=O)[C@H](CCCCN)n3cc(C[C@@H](C)CC)nn3)CC2)n1	·	·	·	14%	50µM*	·
COc1cc(/C=C2\SC(=O)N(c3cccc(Cl)c3)C2=O)cc([N+](=O)[O-])c1O	-9%	?	i	-3%	50µM*	2%
CCCNC(=O)C1(C)CCN(CCOc2ccc(Cl)cc2)C1 (centres undefined)	·	·	·	·	-3%	·
CC(Oc1ccc2cc(-c3ccccc3)c(=O)oc2c1)C(=O)NCC1CCC(C(=O)O)CC1 (centres undefined)	3%	32µM*	·	6%	-9%	-15%
CCC(c1ccccc1)C(CC)c1cc(O)c(O)c(O)c1 (centres undefined)	·	·	·	10%	45µM*	·
O=C1CSC(=S)N1N=Cc1ccc(Cl)s1	·	·	·	120%	20µM*	·
O=C(OC[C@H]1O[C@](O)(COC(=O)c2cccnc2)[C@@H](OC(=O)c2cccnc2)[C@@H]1OC(=O)c1cccnc1)c1cccnc1	·	·	·	·	·	7%
Cc1cc2ccccc2n1CCNC(=O)c1cccs1	0%	1%	-12%	32µM*	-27%	-4%
CC(C)OC(=O)/C(C#N)=C/c1ccc(-c2ccc(SC(F)F)cc2)o1	-6%	-20%	8%	?	-4%	4%
CCOC(=O)C1=C(CSc2nc(-c3ccccc3)ccc2C#N)OC(N)=C(C#N)C1c1ccc(OC)cc1 (centres undefined)	-13%	-7%	10µM*	28%	?	-9%
O=C1CCCN1CCCNc1nc(NCc2cccs2)nc2ccsc12	·	·	·	·	-8%	·
CCc1nnc(NC(=O)CSc2sc3c(O)cc(=O)[nH]c3c2C#N)s1	18µM*	?	·	20%	13µM*	11%[12.4 µM]
CC(C)OC(=O)c1ccc(NCc2cc(O)ccc2O)cc1	·	·	·	3%	-11%	·
CC(C)CC(=O)NC(=S)Nc1cc(C(F)(F)F)ccc1N1CCOCC1	2%	-7%	-8%	4%	-8%	-1%
Cc1ccc(S(=O)(=O)/C=C\C#N)cc1	-2%	28µM*	-2%	·	·	0%
SMILES	BLM inh	GCN5L2 inh	RECQ1 inh	ERG Ets-DNA blk	WRN inhibitor	APEX1 inh
CCCCCCCCN1C(=O)[C@H](CC(=O)NCCCN2CCCC2=O)C[C@@]2(C(=O)OC)CC(C)(C)CC=C12	·	·	·	·	-4%	·
CC(=O)Nc1cc(-c2cccc(C(=O)NCCN(C)C)c2)cn2c(-c3cccc(C(F)(F)F)c3)cnc12	·	·	·	·	79µM*	·
O=C1c2ccccc2C(=O)N1CC1c2ccccc2CCN1S(=O)(=O)c1cnc[nH]1 (centres undefined)	3%	2%	-3%	-4%	3%	2%
O=C(O)c1ccccc1NC(=O)C1CCN(S(=O)(=O)c2cccc3nsnc23)CC1	2%	-5%	·	1%	-11%	-14%
COc1ccc2c(c1)c(=O)oc1c(C)c(OCc3cc(C(=O)O)oc3C)ccc12	1%	-11%	-9%	-7%	50µM*	14%
O=C(CSc1cccc2cccnc12)N/N=C/c1cccc(O)c1	-6%	-3%	-6%	-2%	-2%	1%
COc1ccc(-c2nc(CSc3nncn4c3cc3sccc34)c(C)o2)cc1OC	-10%	2%	·	-2%	·	·
Cc1ccc(-n2c(Cc3cccn3C)nnc2SCC(N)=O)cc1	0%	3%	i	-3%	7%	0%
CCc1nc2ccc(C(=O)Nc3cccc(OCC(=O)N(C)C)c3)cn2c1N(C)Cc1cc2ccccc2s1	·	·	·	·	-5%	·
COC(=O)c1ccc(CCc2cc(O)ccc2O)cc1	·	·	·	·	56µM*	·
CC1(C)CC(=O)C(C(C2=C(O)CC(C)(C)CC2=O)c2ccc(Br)s2)C(=O)C1 (centres undefined)	-4%	-7%	-3%	5%	22µM*	-1%
C#CCOCCOCCOCCNc1nc(N2CCN(C(=O)CCCCCCCCCCNC(=O)[C@H](CCCCN)n3cc(CCO)nn3)CC2)nc(N2CCN(C(=O)CCCCCCCCCCNC(=O)[C@H](CCCN=C(N)N)n3cc(C[C@@H](C)CC)nn3)CC2)n1	·	-13%	·	3%	35µM*	?
COc1cc(NC(=S)NCCC(c2ccccc2)c2ccccc2)cc(OC)c1	-13%	-9%	-19%	-40%	40µM*	7%
O=C(Cc1cccs1)N[C@@H]1C(=O)N2C(C(=O)[O-])=C(C[n+]3ccccc3)CS[C@H]12	·	·	·	·	·	28µM*
